Experimental data: PubChem BioAssay AID504725 (Broad Institute, 2011); call rule not given here
Potency and affinity values are given separately.

molecular target: KSHV LANA C-terminal domain (residues 932-1162) binding to LBS DNA (UniProt O40947); assay: KSHV LANA DNA-binding disruption – biochemical, fluorescence polarization, cherry-picked samples, dose response (AID 504725); conditions: MBP-C-LANA / FAM-LBS DNA fluorescence polarization, percent change from plate compound-well median; series mostly up to 35 µM; activity change, negative = inhibition: at the top concentration

Activity change, negative = inhibition, inactive:
O=C(NCc1cccnc1)C(=O)C1C(=O)Nc2ccccc21 (configuration not stated) 1.28%
Cc1cnc(NC(=O)Cc2c[nH]c3ccccc23)s1 1.63%
O=c1cc(-c2ccc(O)c(O)c2)oc2cc(O[C@@H]3O[C@H](CO)[C@@H](O)[C@H](O)[C@H]3O)cc(O)c12 -15.9%
O=c1oc2ccccc2nc1/C=C(\O)c1ccc(Br)cc1 -14.8%
NNc1nc2sc3c(c2c(=O)n1C1CCCCC1)CCN(Cc1ccccc1)C3 -4.12%
C/C(=N/NC(=O)c1cc(O)c(O)c(O)c1)c1ccc([N+](=O)[O-])cc1 -9.97%
Cc1cccc(COc2ccc(/C=N/NC(=O)c3nnn(-c4nonc4N)c3COc3ccc(F)cc3)cc2)c1 8.39%
O=C(c1cnn2c(-c3ccccc3)cc(-c3ccccc3)nc12)N1CCN(Cc2ccccc2)CC1 -0.43%
Cc1cc(N)ccc1N=Nc1c(C)n(C)n(-c2ccccc2)c1=O -0.045%
COc1ccc(-c2csc(NC(=O)CSc3nc(C)nc4sc(C(=O)O)c(C)c34)n2)cc1 -5.52%
NC(=S)COc1ccccc1 3.96%
Nc1nnc(CC(=O)N/N=C/c2cc([N+](=O)[O-])cc(Br)c2O)s1 -3.27%
COc1ccc(C(=O)OCC(=O)NC2CC2)cc1S(=O)(=O)Nc1ccc(C)cc1 2.49%
Cc1c(C#N)c(=O)c(-[n+]2ccccc2)c([S-])n1-c1ccc(Cl)cc1 3.76%
CCOC(=O)c1c(C)n(C)c2ccc(OCCN(C)C)cc12 -3.37%
COc1ccc(C2(CNC(=O)CCC(=O)O)CCCC2)cc1OC -1.65%
Cc1cccc(-c2nsc(SCC(=O)Nc3nccs3)n2)c1 2.95%
COC(=O)c1ccc(Oc2nc(Nc3ccc(F)cc3)nc(N3CCCC3)n2)cc1 -0.261%
Cc1cccc(N(Cc2ccccc2)C(=O)C2CCN(C(=O)c3ccccc3C)CC2)c1 -0.766%
O=C(CCNc1ccc(Cc2ccncc2)cc1)c1cccc([N+](=O)[O-])c1 -8.33%
COc1ccc(N=C2SC(CC(=O)Nc3ccccc3)C(=O)N2Cc2ccco2)cc1 (configuration not stated) 0.033%
O=C(/C=C/c1ccco1)Nc1ccccc1C(=O)Nc1cccc(C(=O)O)c1 -17%
CC(OC(=O)CCN1C(=O)C2CC=CCC2C1=O)C(=O)Nc1ccc(F)cc1 (configuration not stated) -1.54%
COc1ccccc1N1CCN(S(=O)(=O)c2c(C)[nH]c(C)c2C(=O)N2CCCC2)CC1 -0.392%
CC(C)=C[C@@H]1C[C@H](C)[C@H]2CC[C@H](C)c3c(O[C@@H]4O[C@@H](C)[C@@H](O)[C@@H](O)[C@@H]4O)c(O)c(C)c1c32 0.723%
O=C(CN1CC[C@@]2(O)CCCC[C@H]2[C@@H]1c1ccc(F)cc1)NCc1ccco1 -1.3%
COc1cccc(NC(=O)N(CCN(C)C)C(C)c2cccnc2)c1 (configuration not stated) 1.39%
COC(=O)Cn1c(=NC(=O)c2sc3ccccc3c2Cl)sc2cc(S(N)(=O)=O)ccc21 -2.44%
O=C(CSc1cccc2cccnc12)N/N=C/c1ccc(O)cc1 1.06%
COc1ccc(NS(=O)(=O)c2cccc3ccccc23)cc1 1.39%
Cc1nc2c(=O)[nH]c(=S)[nH]c2[nH]c1=O -11.5%
COc1cccc(NC(=O)CN(C)CC(=O)NCc2ccco2)c1 -0.425%
CCCCN(C(=O)C(C)Oc1ccc(Br)cc1)c1c(N)n(CC(C)C)c(=O)[nH]c1=O (configuration not stated) 2.89%
Nc1ccc2c(O)cc(S(=O)(=O)O)cc2c1 -8.96%
Oc1[nH]c2ccccc2c1N=Nc1ccccc1F 16.6%
COC(=O)C1=COC(C)C2CN3CCc4c([nH]c5ccccc45)C3CC12 (configuration not stated) 0.07%
O=S(=O)(NCc1cccnc1)c1ccc(Cl)s1 -0.117%
